# According to PMC4336329 (PLoS ONE, 2015):
# About 14,000 (4.5%) of roughly 310,000 compounds showed an effect of 50% or more. Effects have a minus sign here. For the sample, strong results were picked, then their nearest neighbours and some compounds at random.
# Target: human ether-à-go-go-related gene (hERG) potassium channel (human, UniProt Q12809)
# Experiment: primary screen, population patch clamp on CHO cells stably expressing hERG; higher = less effect of the substance
# 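Also: peak tail current of the secondary pulse compared with the same well before compound.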
# human ether-à-go-go-related gene (hERG) potassium channel, sequence (Q12809 whole entry, looked up): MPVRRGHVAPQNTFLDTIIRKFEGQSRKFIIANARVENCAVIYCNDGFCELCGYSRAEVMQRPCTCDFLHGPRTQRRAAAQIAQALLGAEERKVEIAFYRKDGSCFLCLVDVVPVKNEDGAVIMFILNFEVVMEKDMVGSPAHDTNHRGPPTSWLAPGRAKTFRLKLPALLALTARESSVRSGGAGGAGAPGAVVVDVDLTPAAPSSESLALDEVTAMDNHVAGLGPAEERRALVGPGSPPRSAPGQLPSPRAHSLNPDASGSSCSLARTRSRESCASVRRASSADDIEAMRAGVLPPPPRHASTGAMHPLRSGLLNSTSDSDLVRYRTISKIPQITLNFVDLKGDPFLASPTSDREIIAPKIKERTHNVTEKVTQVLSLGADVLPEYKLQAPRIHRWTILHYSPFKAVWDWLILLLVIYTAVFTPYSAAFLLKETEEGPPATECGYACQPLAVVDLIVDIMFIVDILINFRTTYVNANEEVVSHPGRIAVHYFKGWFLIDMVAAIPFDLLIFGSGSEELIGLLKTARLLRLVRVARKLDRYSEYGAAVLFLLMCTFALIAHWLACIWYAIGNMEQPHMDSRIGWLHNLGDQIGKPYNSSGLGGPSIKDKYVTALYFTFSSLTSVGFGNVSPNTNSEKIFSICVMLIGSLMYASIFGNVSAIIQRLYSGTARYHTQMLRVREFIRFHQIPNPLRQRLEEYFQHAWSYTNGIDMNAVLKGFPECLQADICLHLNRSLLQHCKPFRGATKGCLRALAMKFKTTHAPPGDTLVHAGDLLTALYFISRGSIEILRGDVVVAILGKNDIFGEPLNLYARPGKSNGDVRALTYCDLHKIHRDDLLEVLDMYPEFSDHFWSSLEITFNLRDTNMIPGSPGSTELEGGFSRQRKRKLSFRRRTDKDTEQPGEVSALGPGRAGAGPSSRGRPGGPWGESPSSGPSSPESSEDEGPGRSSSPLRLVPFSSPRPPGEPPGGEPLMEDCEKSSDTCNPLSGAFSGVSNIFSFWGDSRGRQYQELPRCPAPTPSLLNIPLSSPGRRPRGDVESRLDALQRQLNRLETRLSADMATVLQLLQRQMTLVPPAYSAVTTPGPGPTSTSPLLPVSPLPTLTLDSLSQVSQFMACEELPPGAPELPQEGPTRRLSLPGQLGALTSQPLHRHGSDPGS
row,SMILES,"hERG current change (%, negative = inhibition) at 10uM [%]"
1,Cc1csc(C(C#N)C(=O)c2cc3ccccc3o2)n1 (stereo not shown),-7.89
2,Cc1ccn2c(=O)nc(SCC(=O)N3CCN(c4ccccc4)CC3)nc2c1,-28.6
3,O=Cc1cn(Cc2ccccc2)nc1-c1cccnc1,7.48
4,Cc1cccc(N2C(S)=C(C#N)C(=O)NC23CCCCC3)c1,-7.13
5,CCOc1cccc(CN2CCCC(CCC(=O)NCc3ccccc3F)C2)c1O (stereo not shown),-65
6,N=c1c(C(=O)NCc2ccc(F)cc2)cc2c(=O)n3ccccc3nc2n1Cc1ccco1,-77.8
7,O=c1[nH]c2ccccc2cc1CN(Cc1cccnc1)S(=O)(=O)c1ccc(Cl)cc1,-56.2
8,CC(Oc1ccc(F)cc1F)C(=O)NNC(=S)NCC1CCCO1 (stereo not shown),9.12
9,CC(C)N1C(=O)N(c2cccc(Cl)c2)C(C)(O)CC1(C)C (stereo not shown),17.5
10,COCC(=O)Nc1nnc(Cc2ccc(OC)c(OC)c2)s1,-7.97
11,COC(=O)[C@@]1(Cc2ccc(F)cc2)[C@H]2c3cc(C(=O)N(C)C)n(Cc4ccccc4)c3C[C@H]2CN1C(=O)c1ccccc1,-13.3
12,O=C(CCCN1CCC(O)(c2ccc(Br)cc2)CC1)c1ccc(F)cc1,-79.7
13,O=C(COC(=O)c1cc(Cl)ccc1O)NCCNC(=O)COC(=O)c1cc(Cl)ccc1O,21.4
14,COc1cccc(OCCCN2CCCCC2)c1,-16.2
15,Nc1cc(=O)[nH]c(=O)n1-c1ccc(Cl)cc1,15.2
16,O=C(CCc1nnc2n(Cc3ccccc3)c(=O)c3ccccc3n12)NCCN1CCOCC1,-1.06
17,N#CCC(=O)NNc1c([N+](=O)[O-])cc(C(F)(F)F)cc1[N+](=O)[O-],28.8
18,CCN(CC)c1ccc(C2C(C(=O)OCCOC)=C(C)NC3=C2C(=O)CCC3)cc1 (stereo not shown),-5.24
19,O=C(NCC(=O)N1CCN(C(=O)c2ccco2)CC1)c1ccccc1,-7.74
20,O=[N+]([O-])c1cccnc1N1CCC(c2cc(-c3cccc(C(F)(F)F)c3)n[nH]2)CC1,-13.7
21,CSc1cccc(NC(=O)/C=C/c2ccco2)c1,1.51
22,OC(COCc1ccccc1)CN1CCN(c2ccccc2)CC1 (stereo not shown),-45.2
23,CCN(CC)CC#CCC(O)(c1ccccc1)c1ccccc1,-25.1

row,SMILES,"hERG current change (%, negative = inhibition) at 10uM [%]"
1,CC(=O)c1cccc(NC(=O)c2ccc(NC(=O)CC3SC(N4CCCCC4)=NC3=O)cc2)c1 (stereo not shown),10.3
2,Cc1nonc1OCCNc1ccc([N+](=O)[O-])cc1[N+](=O)[O-],-54.7
3,COc1ccc(C2(C(=O)Nc3ccc(C(=O)O)cc3)CCOCC2)cc1,9.95
4,CC(C(=O)N1CCc2ccccc21)N(C)CC(=O)Nc1ccccc1Cl (stereo not shown),-29.2
5,Cc1nc2cc(C(F)(F)F)ccc2n1C1CCN(C(=O)N2CCOCC2)CC1,-55.7
6,N=c1c(C(=O)NCC2CCCO2)cc2c(=O)n3ccccc3nc2n1Cc1ccc(F)cc1 (stereo not shown),-80
7,O=c1oc2cc(O)c(Cl)cc2c2ccccc12,3.98
8,Cl.Nc1nc(N2CCN(C(=O)c3ccco3)CC2)nc2ccc(Br)cc12,-59.5
9,COc1ccc(CNC2CCCc3ccccc32)c(OC)c1 (stereo not shown),-36.9
10,COc1ccc(C2c3c(ncn(CCCO)c3=N)Oc3ccc4ccccc4c32)cc1 (stereo not shown),-33.9
11,COc1ccc(C2Nc3ccccc3C(=O)N2Cc2ccccc2)cc1 (stereo not shown),3.75
12,O=C(Cc1ncc(C(F)(F)F)cc1Cl)N1CCN(c2cccc(Cl)c2)CC1,-60.6
13,CN(C(=O)CSc1nnc(-c2ccco2)o1)C1CCCCC1,-7.54
14,O=C(CN1CCc2ccccc2C1)NCC(=O)Nc1ccc(F)cc1,13.5
15,CCCOC1CCCN(C(=O)c2cc(COc3ccc(-n4cncn4)cc3)on2)C1 (stereo not shown),-79
16,O=C(NC(=S)NCCN1CCOCC1)c1ccc(Cl)cc1,-13.2
17,CC(C)c1ccc(N(C(=O)c2ccc3c(c2)OCO3)C2C=CS(=O)(=O)C2)cc1 (stereo not shown),-66.2
18,COCCCn1cnc2c(c1=O)c1nc3ccccc3nc1n2-c1ccc(C)cc1,-37
19,COc1cc(NC2c3ccccc3C(=O)N2Cc2ccccc2Cl)cc(OC)c1OC (stereo not shown),-0.846
20,COc1ccc(-c2cc(C#N)nc(N3CCN(c4ccccc4)CC3)n2)cc1,3.41
21,CCOC(=O)C1CCCN(CCC(=O)Nc2ccccc2C)C1.Cl (stereo not shown),12.5
22,Cc1ccc(/C=N/N2CCN(c3ccccn3)CC2)cc1,2.68
23,[S-]C(=Nc1ccc(Cl)cc1)N[n+]1ccccc1,1.12
